Measurements: PubChem BioAssay (NCI)
This is part of a sample that, as a whole, favours compounds with a hit. Of some 79,000 tested, about 15% had one in any assay. Values without a mark were called inactive. No stated cut-off is given here; in the data, active means growth inhibition above about 70%; inactive means the rest.

Assay: NCI Yeast Anticancer Drug Screen. Data for the bub3 strain (AID 167)
Details: S. cerevisiae bub3 mutant strain, at 50.0 µM, hits give high values
Summary of the method: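 Whole-cell yeast assay. The mutant strain was incubated with compounds, and growth inhibition was determined by comparison with vehicle-treated cells.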

Q: Which growth inhibition does the source give for `C#CCN(C)Cc1cc(OC)c(OC)c(OC)c1` here?
A: 7.65%

Q: With `O=[N+]([O-])c1ccccc1Sc1ccc2c3c(cccc13)CN(CCCO)C2` as the compound, how does the growth inhibition read?
A: 7.15%

Q: Which growth inhibition does the source give for `O=C1CC(C2OCOC3COCOC32)CC(=O)N1` (stereo not given) here?
A: -12.8%

Q: With `CCCCCc1cc(O)cc2c1Oc1cc(O)cc(C(=O)CCCC)c1C(=O)O2` as the compound, how does the growth inhibition read?
A: -9.4%

Q: Which growth inhibition does the source give for `Nc1ccc2ccc(S(=O)(=O)O)cc2c1` here?
A: -8.8%

Q: Which growth inhibition does the source give for `CC1C(NNC(N)=O)Oc2cc3c(cc2C1c1ccccc1O)OCO3` (stereo not given) here?
A: -11.1%

Q: With `CC(C)(CO)N=Cc1ccc(Cl)c(Cl)c1` as the compound, how does the growth inhibition read?
A: -11.5%

Q: For `CC(=O)Oc1ncnc2c1cnn2C`, which growth inhibition is on record?
A: 2.15%

Q: With `CC1CCCCN1CCCO` (stereo not given) as the compound, how does the growth inhibition read?
A: -14.6%

Q: For `Nc1ccc(S(=O)(=O)Nc2nc3ccccc3nc2Nc2ccc(S(N)(=O)=O)cc2)cc1`, which growth inhibition is on record?
A: -10.3%

Q: For `CCOC(=O)c1ccc(NC(=O)Nc2cc(Cl)ncn2)cc1`, which growth inhibition is on record?
A: 10.3%

Q: Which growth inhibition does the source give for `COC(=O)CN1C(=O)OC(c2ccccc2)C1=O` (stereo not given) here?
A: -3.85%

Q: Which growth inhibition does the source give for `O=c1[nH]c2cc([N+](=O)[O-])ccc2nc1/C=C(\O)c1ccco1` here?
A: -18.7%

Q: Which growth inhibition does the source give for `FC(F)(F)c1cccc(NC(=S)Nc2ccccc2S)c1` here?
A: 9.95%

Q: Which growth inhibition does the source give for `O=C(O)CSc1c(Cl)c(=O)oc2ccc(Cl)cc12` here?
A: 17%

Q: For `Cc1ccc2nc(-c3ccc(CSC(=N)N)cc3)oc(=O)c2c1`, which growth inhibition is on record?
A: 19.1%

Q: For `CCN(CC)/[N+]([O-])=N/OC`, which growth inhibition is on record?
A: 10.3%

Q: Which growth inhibition does the source give for `CCCCCCCCCCCCCCCCOC(=O)c1cc([N+](=O)[O-])cc([N+](=O)[O-])c1Sc1ncnc2nc[nH]c12` here?
A: -21.2%

Q: For `COC(=O)[C@H]1C=C[C@H](OC2OC(COC(C)=O)C(OC(C)=O)C(OC(C)=O)C2OC(C)=O)n2c(=O)n(-c3ccccc3)c(=O)n21` (stereo not given in full), which growth inhibition is on record?
A: 15.8%

Q: Which growth inhibition does the source give for `Cc1ccc(/C(O)=C/c2nc3ccc([N+](=O)[O-])cc3nc2/C=C(\O)c2ccc(C)cc2)cc1` here?
A: -19.2%

Q: Which growth inhibition does the source give for `CCCCOCN1COCN(COCCCC)C1=O` here?
A: 18.1%

Q: Which growth inhibition does the source give for `CC1CCCC(C)C1O` (stereo not given) here?
A: -4.6%

Q: With `CS(=O)(=O)c1nc2ncnc(N)c2[nH]1` as the compound, how does the growth inhibition read?
A: -27.1%

Q: For `NC1=Nc2ccccc2Sc2nncn21`, which growth inhibition is on record?
A: 0.1%

Q: Which growth inhibition does the source give for `COc1c2cc(C(C)(C)C)cc1CSCc1cc(C(C)(C)C)cc(c1OC)CCCCC2` here?
A: -14.6%

Q: Which growth inhibition does the source give for `NCCNC(=O)CCC(CN(CC(=O)O)CC(=O)O)N(CC(=O)O)CC(=O)O` (stereo not given) here?
A: 39%

Q: With `O=C(OCCSC(=S)N1CCCCC1)c1ccccc1` as the compound, how does the growth inhibition read?
A: 16.6%

Q: Which growth inhibition does the source give for `Cc1ccccc1C(=O)c1ccc2ccccc2c1` here?
A: 9.3%

Q: For `O=C1NCC2Cc3ccccc3C(c3ccccc3)=C12` (stereo not given), which growth inhibition is on record?
A: -3.9%

Q: Which growth inhibition does the source give for `O=C(O)c1cncc(C(=O)O)c1` here?
A: -47.5%

Q: With `OC1CCC2CCCC2C1` (stereo not given) as the compound, how does the growth inhibition read?
A: -8.6%

Q: For `O=C1CSC(c2ccc([N+](=O)[O-])cc2)N1c1nc(-c2ccc3c(c2)CCCC3)cs1` (stereo not given), which growth inhibition is on record?
A: 1%

Q: For `CC(=O)Oc1c(C)cc2c(c1C)C(C)(C)CN2C(=O)C(C)(C)C`, which growth inhibition is on record?
A: -1.3%

Q: With `CCC(Oc1ccc(OC)c2c1C(=O)CCC2)C(=O)O` (stereo not given) as the compound, how does the growth inhibition read?
A: -0.85%

Q: For `NC(=O)C(CC(=O)O)NC(=O)c1ccccc1` (stereo not given), which growth inhibition is on record?
A: -10.7%

Q: Which growth inhibition does the source give for `C=CCC(c1ccccc1)(c1ccccc1)c1ccccc1` here?
A: 7.25%

Q: Which growth inhibition does the source give for `NC(Cc1ccc(S(=O)(=O)O)cc1)C(=O)NC(Cc1ccc(S(=O)(=O)O)cc1)C(=O)NC(Cc1ccc(S(=O)(=O)O)cc1)C(=O)O` (stereo not given) here?
A: 9.3%

Q: With `CCc1cc2c(c3c1CCCC3=O)CC1(C2)Cc2cc(CC)c3c(c2C1)C(=O)CCC3` as the compound, how does the growth inhibition read?
A: 10.7%

Q: With `COC(=O)c1nn2c(=O)n(C(C)=O)c3ccccc3c2c1C(=O)OC` as the compound, how does the growth inhibition read?
A: 8.5%

Q: Which growth inhibition does the source give for `COC(=N)c1ncn(Cc2ccccc2)c1N` here?
A: -7.35%
